The record followed here is PubChem BioAssay.

Assay [1] can be described thus: small molecules captured by biotinylated probe aFSTL3 – biochemical, small-molecule microarray, fluorescence 635/667, stem cell growth factor project, primary screen (AID 1064).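 Note: measures binding of the biotinylated anti-FSTL3 antibody to printed compounds.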 The following applies: higher = more signal.
Assay [2] in a line: binders from COS7 lysate, DM2A8 probe, primary screen, torsin A project, cell lysate, small-molecule microarray, fluorescence 635/667 (AID 1065). The following applies: higher = more signal, COS7 lysate expressing mutant human TOR1A.
Assay [3] can be described thus: small molecules captured by biotinylated probe aFGF2 – biochemical, small-molecule microarray, fluorescence 635/667, stem cell growth factor project, primary screen (AID 1067).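 Note: measures binding of biotinylated aFGF2 protein to printed compounds on slides; z-score merges feature fluorescence and signal-to-noise across triplicate slides.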 As to conditions: higher = more signal.
Assay [4] in a line: small molecules captured by biotinylated probe aFGF10 – biochemical, small-molecule microarray, fluorescence 635/667, stem cell growth factor project, primary screen (AID 1071).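 Note: score merges 667 nm spot intensity and signal to noise from triplicate slides.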 As to conditions: higher = more signal.
The target of assay [5] is Neurogenic locus notch homolog protein 2 (Homo sapiens) (UniProt Q04721). Nature of the assay: small molecules binding Notch2 protein – biochemical, small-molecule microarray, 635 nm fluorescence, stem cell growth factors, primary screen (AID 1073). As to conditions: higher = more signal.
For assay [6], the target named is Pro-neuregulin-1, membrane-bound isoform (Homo sapiens) (UniProt Q02297). Nature of the assay: small molecules binding neuregulin-1 protein – biochemical, small-molecule microarray, fluorescence 635/667, psychiatric disease protein project, primary screen (AID 1075).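 Note: score combines 667 nm spot fluorescence with signal to noise.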 The following applies: NRG1 binding, 635 nm fluorescence, higher = more signal.
Assay [7] concerns Neuregulin-1 EGF-like domain. Nature of the assay: small molecules binding NRG1 EGF domain – biochemical, small-molecule microarray, 635 nm fluorescence, primary screen (AID 1081).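 Note: binding of the protein to compounds printed on small-molecule microarray slides.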 The following applies: higher = more signal.
A short description of assay [8]: FRG1 expression reporter modulators in myotubes – cell-based, C2C12 myotubes, firefly/Renilla luciferase, luminescence, FRG1 inhibition for FSHD, primary screen (AID 1084). As to conditions: FRG1 promoter luciferase, higher = more signal, called active from +8 up or from −8 down.
Assay [9] can be described thus: small molecules captured by biotinylated probe aFST – biochemical, small-molecule microarray, fluorescence 635/667, stem cell growth factor project, primary screen (AID 1086).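 Note: score merges 667 nm fluorescence with signal-to-noise of each printed compound spot.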 The following applies: higher = more signal.
Assay [10] is described as follows: binders of probe aHhip on microarray, primary screen, stem cell growth factor project, biochemical, small-molecule microarray, fluorescence 635/667 (AID 1087).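 Note: score merges spot fluorescence at 667nm with spot signal to noise ratio.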 The following applies: higher = more signal.
Assay [11] deals with PRMT1 (protein arginine N-methyltransferase 1). Nature of the assay: small molecules binding arginine methyltransferase PRMT1 – biochemical, small-molecule microarray, 635 nm fluorescence, primary screen (AID 1088).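 Note: binding of Prmt1 protein to compounds spotted on small-molecule microarray slides.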 The following applies: higher = more signal.
The nature of assay [12]: growth effects on S. cerevisiae YJM789 – YJM789 clinical isolate, OD600, 24 h, basal, primary screen (AID 1089).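 Note: growth of clinical yeast isolate S. cerevisiae YJM 789 seeded 1000 cells per well; test concentration not given here.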 The following applies: higher = more signal, called active from +8 up or from −8 down.
Assay [13] in a line: S. pombe growth modifiers, basal conditions – strain 972, OD600, 24 h, no modulator, primary screen (AID 1090).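 Note: basal condition with compound alone and no growth modifier present; test concentration not given here.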 The following applies: S. pombe 972 growth, higher = more signal, called active from +8 up or from −8 down.
A short description of assay [14]: budding yeast growth modifiers under rapamycin – strain BY4716, OD600, 96 h, primary screen (AID 1091). Note: test concentration not given here. The following applies: S. cerevisiae BY4716 + rapamycin, higher = more signal, called active from +8 up or from −8 down.
Assay [15] addresses Torsin-1A-interacting protein 2 (Homo sapiens) (UniProt Q8NFQ8). Nature of the assay: small molecules binding lysate-expressed LULL1 – cell lysate, human LULL1 lysate, 635/667 nm fluorescence, primary screen (AID 1092).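 Note: probe is lysate of COS7 cells overexpressing human LULL1; score merges per-feature 667 nm fluorescence with signal-to-noise.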 The following applies: small-molecule microarray, hLULL1 lysate binding, 635 nm fluorescence; higher = more signal.
Assay [16] in a line: optical density change of DRC41 E. coli – strain DRC41, OD650, 24 h, E. coli filamentation project, primary screen (AID 1093).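 Note: MC1000 strain lacking acrAB efflux and sulA so SOS filamentation is blocked; test concentration not given here.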 As to conditions: E. coli DRC41 growth, higher = more signal, called active from +8 up or from −8 down.
Assay [17] is described as follows: probe aLefty2 binding to arrayed compounds – biochemical, biotinylated probe, 635/667 nm fluorescence, primary screen (AID 1094).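 Note: score merges spot fluorescence near 667 nm with spot signal-to-noise ratio.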 As to conditions: small-molecule microarray, higher = more signal.
For assay [18], the system named is Noggin (protein binding on small-molecule microarray). Nature of the assay: small molecules binding Noggin protein – biochemical, 635/667 nm fluorescence, primary screen (AID 1095).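 Note: score merges 667 nm feature fluorescence with signal to noise over triplicate slides.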 The following applies: 635 nm fluorescence, higher = more signal.
Assay [19] has as its target Neurogenic locus notch homolog protein 3 (Homo sapiens) (UniProt Q9UM47). Nature of the assay: small molecules binding NOTCH3 protein – biochemical, 635/667 nm fluorescence, primary screen (AID 1096). The following applies: small-molecule microarray, 635 nm fluorescence, higher = more signal.
A short description of assay [20]: probe aEGFR binding to arrayed compounds – biochemical, biotinylated probe, 635/667 nm fluorescence, primary screen (AID 1097).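 Note: probe is a biotinylated anti-EGFR antibody binding compounds printed on slides; score combines fluorescence near 667 nm and signal to noise of each spot.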 The following applies: small-molecule microarray, higher = more signal.

Activity calls are given as the source filed them.

Chain of Torsin-1A-interacting protein 2 (Homo sapiens) (Q8NFQ8 whole entry, looked up): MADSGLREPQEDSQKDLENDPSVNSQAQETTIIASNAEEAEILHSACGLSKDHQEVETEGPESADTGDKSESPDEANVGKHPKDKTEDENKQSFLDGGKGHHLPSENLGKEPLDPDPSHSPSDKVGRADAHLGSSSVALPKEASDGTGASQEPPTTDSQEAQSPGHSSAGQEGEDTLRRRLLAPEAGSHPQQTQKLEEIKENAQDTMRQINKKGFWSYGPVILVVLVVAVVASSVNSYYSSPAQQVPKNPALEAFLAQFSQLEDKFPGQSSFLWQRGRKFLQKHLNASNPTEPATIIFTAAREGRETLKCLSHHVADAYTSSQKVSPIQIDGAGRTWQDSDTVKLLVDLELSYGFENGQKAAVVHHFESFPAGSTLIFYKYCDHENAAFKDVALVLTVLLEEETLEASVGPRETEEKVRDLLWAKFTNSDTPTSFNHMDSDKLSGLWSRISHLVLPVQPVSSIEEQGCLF
Chain of Pro-neuregulin-1, membrane-bound isoform (Homo sapiens) (Q02297 whole entry, looked up, the tested form may be a part, canonical isoform): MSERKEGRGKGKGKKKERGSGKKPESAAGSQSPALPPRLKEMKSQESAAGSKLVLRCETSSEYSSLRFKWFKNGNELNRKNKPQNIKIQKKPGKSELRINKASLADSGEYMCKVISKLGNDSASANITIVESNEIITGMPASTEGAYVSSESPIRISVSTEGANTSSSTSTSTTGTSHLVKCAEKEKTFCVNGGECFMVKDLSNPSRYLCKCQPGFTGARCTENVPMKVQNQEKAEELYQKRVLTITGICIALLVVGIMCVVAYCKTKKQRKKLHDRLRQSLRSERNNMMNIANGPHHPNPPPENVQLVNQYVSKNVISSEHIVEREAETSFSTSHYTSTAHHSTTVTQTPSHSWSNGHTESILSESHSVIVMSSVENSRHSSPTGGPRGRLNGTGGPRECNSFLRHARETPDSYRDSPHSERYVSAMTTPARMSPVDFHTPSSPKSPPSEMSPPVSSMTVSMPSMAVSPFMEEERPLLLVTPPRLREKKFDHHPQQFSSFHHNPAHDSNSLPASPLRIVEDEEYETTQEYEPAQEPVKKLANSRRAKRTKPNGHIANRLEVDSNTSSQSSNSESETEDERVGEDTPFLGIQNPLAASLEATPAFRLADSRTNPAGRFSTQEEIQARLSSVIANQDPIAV
Chain of Neurogenic locus notch homolog protein 3 (Homo sapiens) (Q9UM47 whole entry, looked up): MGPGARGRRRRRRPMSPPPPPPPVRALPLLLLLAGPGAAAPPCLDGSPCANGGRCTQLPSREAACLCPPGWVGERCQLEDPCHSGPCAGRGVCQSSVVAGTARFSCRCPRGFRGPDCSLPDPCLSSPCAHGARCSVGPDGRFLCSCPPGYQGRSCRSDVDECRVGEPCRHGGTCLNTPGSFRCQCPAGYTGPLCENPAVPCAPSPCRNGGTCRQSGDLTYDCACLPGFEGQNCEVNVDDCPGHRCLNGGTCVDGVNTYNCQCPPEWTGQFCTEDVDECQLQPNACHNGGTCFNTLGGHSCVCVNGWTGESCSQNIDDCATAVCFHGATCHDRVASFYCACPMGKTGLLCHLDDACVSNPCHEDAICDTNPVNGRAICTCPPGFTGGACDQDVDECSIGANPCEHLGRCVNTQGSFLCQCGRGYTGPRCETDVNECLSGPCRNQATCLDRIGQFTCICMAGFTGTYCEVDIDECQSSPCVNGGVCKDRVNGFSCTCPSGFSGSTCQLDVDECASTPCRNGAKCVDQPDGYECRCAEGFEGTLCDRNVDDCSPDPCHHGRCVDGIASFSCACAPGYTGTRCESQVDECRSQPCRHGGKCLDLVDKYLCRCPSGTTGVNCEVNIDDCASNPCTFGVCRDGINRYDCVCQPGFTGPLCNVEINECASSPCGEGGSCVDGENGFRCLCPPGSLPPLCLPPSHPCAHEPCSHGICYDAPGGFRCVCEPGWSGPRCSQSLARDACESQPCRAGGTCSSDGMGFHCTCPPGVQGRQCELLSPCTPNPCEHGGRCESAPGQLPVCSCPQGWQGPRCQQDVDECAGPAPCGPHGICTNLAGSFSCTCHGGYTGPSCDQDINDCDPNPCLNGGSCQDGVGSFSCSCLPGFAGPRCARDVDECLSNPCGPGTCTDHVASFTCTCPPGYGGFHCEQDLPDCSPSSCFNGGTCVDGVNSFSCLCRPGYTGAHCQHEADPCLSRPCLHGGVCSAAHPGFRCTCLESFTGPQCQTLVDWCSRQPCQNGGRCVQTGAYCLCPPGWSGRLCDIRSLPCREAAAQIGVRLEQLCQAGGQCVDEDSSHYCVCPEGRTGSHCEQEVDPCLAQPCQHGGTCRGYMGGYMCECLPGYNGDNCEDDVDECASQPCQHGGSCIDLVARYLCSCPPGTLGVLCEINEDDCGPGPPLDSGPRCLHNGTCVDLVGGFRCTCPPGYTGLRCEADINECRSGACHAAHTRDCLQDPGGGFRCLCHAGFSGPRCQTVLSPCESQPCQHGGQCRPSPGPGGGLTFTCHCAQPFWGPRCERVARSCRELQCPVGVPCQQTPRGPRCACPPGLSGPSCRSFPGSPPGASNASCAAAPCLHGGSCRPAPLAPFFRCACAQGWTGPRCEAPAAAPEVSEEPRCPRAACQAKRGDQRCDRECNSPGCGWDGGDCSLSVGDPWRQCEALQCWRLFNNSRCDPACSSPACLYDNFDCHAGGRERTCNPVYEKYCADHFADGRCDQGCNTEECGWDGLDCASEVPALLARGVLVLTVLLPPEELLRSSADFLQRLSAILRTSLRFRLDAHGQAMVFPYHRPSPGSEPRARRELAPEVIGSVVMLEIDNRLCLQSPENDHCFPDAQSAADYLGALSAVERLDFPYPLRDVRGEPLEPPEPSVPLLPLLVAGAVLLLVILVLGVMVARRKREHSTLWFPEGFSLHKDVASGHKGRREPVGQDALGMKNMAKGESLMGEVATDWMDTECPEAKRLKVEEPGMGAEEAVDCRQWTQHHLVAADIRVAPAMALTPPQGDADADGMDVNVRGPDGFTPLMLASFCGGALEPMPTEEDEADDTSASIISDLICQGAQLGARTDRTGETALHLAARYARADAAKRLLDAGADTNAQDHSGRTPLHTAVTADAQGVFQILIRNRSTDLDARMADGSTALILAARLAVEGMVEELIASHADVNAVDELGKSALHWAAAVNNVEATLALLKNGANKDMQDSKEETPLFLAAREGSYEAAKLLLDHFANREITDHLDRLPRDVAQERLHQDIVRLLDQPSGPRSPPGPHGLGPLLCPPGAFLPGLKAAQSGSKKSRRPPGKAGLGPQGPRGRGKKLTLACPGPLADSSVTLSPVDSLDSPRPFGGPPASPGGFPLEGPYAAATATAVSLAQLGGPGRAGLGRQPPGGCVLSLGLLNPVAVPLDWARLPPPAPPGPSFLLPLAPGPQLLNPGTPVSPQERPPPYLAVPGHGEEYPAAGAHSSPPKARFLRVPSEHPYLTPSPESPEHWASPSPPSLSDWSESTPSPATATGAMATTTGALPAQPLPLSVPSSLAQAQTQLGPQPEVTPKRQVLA

Consider `COC(=O)c1ccc(C(O)C2C=CC3C(=O)N(c4ccccc4)C(=O)C3N2Nc2ccc(C#N)cc2)o1` (stereo not given), for which the composite z-score in assay [1] was 0.042; in [2], 0.465; in [3] it was 0.0394; in assay [4], 0.865; in assay [5], 1.33; in [6] it was 0.665. Besides, the composite z-score in [7] is 1.34; in assay [9] it was 0.478; in assay [10], -0.199; in assay [11], 0.431; in assay [15], 3.19; in assay [17], -0.0478. Besides, the composite z-score in [18] is 0.284; in [19], 0.927; in assay [20], -0.0446. The z-score was 0.447 (inactive) in assay [8]; -0.0337 (inactive) in [12]; 0.328 (inactive) in assay [13]; 0.989 (inactive) in assay [14]; -1.07 (inactive) in [16].
As for `C=CCNC(=O)[C@@H]1[C@H]2C(=O)O[C@H](c3ccccc3)[C@H](c3ccccc3)N2[C@H](c2ccccc2OCCO)[C@@]12C(=O)Nc1ccc(C#CC3=CCCCC3)cc12`, the composite z-score was -0.098 in assay [1]; 0.571 in assay [2]; 0.0368 in assay [3]; 0.865 in assay [4]; 1.25 in assay [5]; 0.948 in [6]. The composite z-score in assay [7] was determined as 1.12; in assay [9], 0.639; in assay [10] it was 0.134; in assay [11], 1.55; in assay [15] it was 2.75; in assay [17] it was 0.058. Moreover, the composite z-score is 0.983 in assay [18], 1.11 in assay [19] and -0.0185 in [20]. The z-score in assay [8] is 0.0472 (inactive); in assay [12], 1.05 (inactive); in assay [13] it was -3.5 (inactive); in assay [14], 2.87 (inactive); in assay [16], 1.47 (inactive).
Turning to `CC(C)C[C@@H]1NC(=O)[C@@H]2C[C@H](C(=O)NCCCCCC[N+](C)(C)C)[C@H](c3ccc(O)cc3)N2C1=O`, the composite z-score in [1] is -0.0515; in assay [2], 0.349; in assay [3], -0.112; in assay [4], 0.154; in [5], -0.344; in assay [6] it was 1.57. For the same molecule, the composite z-score in [7] was 1.46; in [9] it was 0.0819; in [10] it was -0.271; in assay [11] it was 1.56; in [15] it was 3.21; in assay [17], -0.0437. For the same molecule, the values for the composite z-score in assay [18], in assay [19] and in assay [20] were 0.857, 0.873 and -0.176, respectively. Besides, the z-score is 1.97 (inactive) in assay [8]; 0.633 (inactive) in assay [12]; 0.904 (inactive) in assay [13]; 0.445 (inactive) in [14]; 0.266 (inactive) in assay [16].
Regarding `NC(=O)NCC#Cc1ccc2c(c1)[C@]1(C(=O)N2)[C@H](C(=O)N2CCCCCCC2)[C@H]2C(=O)O[C@H](c3ccccc3)[C@H](c3ccccc3)N2[C@@H]1c1ccc(OCCO)cc1`, the composite z-score in assay [1] was 3.14; in [2], 0.756; in [3] it was 0.326; in assay [4] it was 0.904; in assay [5] it was 0.481; in assay [6], 0.463. The composite z-score was determined as 0.292 in assay [7]; 3.05 in assay [9]; 3.7 in [10]; 1.43 in assay [11]; 2.06 in [15]; 1.63 in assay [17]. Moreover, the composite z-score in [18] was 1.47; in [19], 1.02; in [20], 0.864. For the same molecule, the z-score in assay [8] is 0.832 (inactive); in [12], 1.65 (inactive); in [13] it was 0.562 (inactive); in assay [14] it was 4.58 (inactive); in assay [16], -0.219 (inactive).
Consider `CCOC(=O)C1=C[C@@H](CC)N(S(=O)(=O)c2ccc(C)cc2)[C@H]1c1ccccc1`, for which the composite z-score was 0.119 in [1]; -0.872 in assay [2]; 0.0603 in [3]; 0.572 in assay [4]; 1.61 in assay [5]; 1.1 in assay [6]. Further, the composite z-score in assay [7] was 0.919; in assay [9], 0.962; in assay [10] it was 0.0373; in assay [11] it was 1.18; in assay [15], 2.71; in [17], 0.097. Further, the composite z-score in assay [18] came to 0.13; in assay [19], 1.1; in [20], 0.0356. Also, the z-score is -1.74 (inactive) in [8]; -0.595 (inactive) in assay [12]; 0.849 (inactive) in assay [13]; 0.567 (inactive) in assay [14]; -0.556 (inactive) in assay [16].
